For 43 sequences, binding signal results are on record in paper PMC7819943, “Rice protein-binding microarrays: a tool to detect cis-acting elements near promoter regions in rice”.

In all, about 68,000 sequences were measured (“fluorescence intensity (a.u.)”: median about 9,100, highest 2% from about 16,000 on). The sample as a whole holds a higher share of the highest values than the screen did.

Chain of OsWRKY34 (Q0JBA9 entry or part of it): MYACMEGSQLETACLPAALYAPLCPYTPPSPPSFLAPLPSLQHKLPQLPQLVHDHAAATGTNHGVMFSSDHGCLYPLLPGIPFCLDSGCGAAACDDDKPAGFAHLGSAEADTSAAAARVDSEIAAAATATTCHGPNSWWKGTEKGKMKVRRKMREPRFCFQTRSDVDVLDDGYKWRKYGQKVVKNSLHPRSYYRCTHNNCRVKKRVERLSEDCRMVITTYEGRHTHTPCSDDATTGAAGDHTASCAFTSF

This assay has as its target OsWRKY34 (Oryza sativa, UniProt Q0JBA9 1-250). In words: protein-binding microarray (RPBM); PBS, 2% BSA, 51.3 ng/ul salmon testes DNA, 50 uM zinc acetate, 200 nM TF, 25 C, 1 h; high values mean tight binding. The conditions noted are these: protein: recombinant; tags: N-terminal polyhistidine and DsRed monomer fusion (pET32a); label: CyDye5-dUTP incorporated in the synthesized complementary strand; 3' TTTTT single-stranded linker to array surface; dsDNA, one strand shown. The gist of the method:
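Per-feature fluorescence intensity (arbitrary units), read on an Axon 4000B scanner, is the binding signal. Transcription factors carrying an N-terminal polyhistidine tag and DsRed fusion were expressed in E. coli BL21-CodonPlus and purified on Ni–NTA. A custom Agilent array, made double-stranded by primer extension with Cy5-dUTP and blocked with 2% BSA, was incubated with 200 nM protein in PBS, 2% BSA, salmon testes DNA and 50 µM zinc acetate at 25 °C for 1 h and then washed.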
For the sequence “AAATATACAACTCTTGGACGCCCTTACATCTCTCCATTGTCGGAGTCACCTAGTGCAG”, the binding signal is 8230 fluorescence intensity (a.u.).

Consider “TTGTTTGACTCTTTTTTAATTAAATTTCTATAAGTTTAATCGGAGTCACCTAGTGCAG”, for which the binding signal was 8280 fluorescence intensity (a.u.).

Take “GAAGGAGAAGGAGAGGGGAGGGGCTGACGGGTGGGGTCCACGGAGTCACCTAGTGCAG”: the binding signal is 14000 fluorescence intensity (a.u.).

Regarding “CACTCAACCTAACTGTTGAACGGTCCTGTTCTGGCCAACGCGGAGTCACCTAGTGCAG”, the binding signal was 8890 fluorescence intensity (a.u.).

Turning to “TTTGGGGTTTGAGAAGGTTGAGGAGGAGTTGGGAGGTTGACGGAGTCACCTAGTGCAG”, the binding signal was 9580 fluorescence intensity (a.u.).

On to “AAGAGGGTGGGTTGTTGGGGAGAGGGGAGGGAGGAGGATTCGGAGTCACCTAGTGCAG”, for which the binding signal was 20100 fluorescence intensity (a.u.).

Turning to “ACTTTTTTAAATATGTTTGACCGTTCGTTTTATTCAAAAACGGAGTCACCTAGTGCAG”, the binding signal is 8320 fluorescence intensity (a.u.).

Take “AGGATTTTTTTTTTGTCAACGTATTTCTATTACCTGCTGTCGGAGTCACCTAGTGCAG”: the binding signal was 9630 fluorescence intensity (a.u.).

Regarding “GACGCCGTTGATTTTTTCTCACATGTTTGACCATTCGTCTCGGAGTCACCTAGTGCAG”, the binding signal is 18000 fluorescence intensity (a.u.).

Take “GGGGTGGAATTGTGTTGGGTTTCTTTGGTTGAGGAGAGAGCGGAGTCACCTAGTGCAG”: the binding signal is 16000 fluorescence intensity (a.u.).

“CCCGCAGATTGGATTGGATTGGGTTGGATTGGATTGGATGCGGAGTCACCTAGTGCAG”: the binding signal is 10300 fluorescence intensity (a.u.).

Regarding “AAAGTTTTTTGTCGTTGTTTGTTTTCCAGTATTTGCTTTTCGGAGTCACCTAGTGCAG”, the binding signal is 18000 fluorescence intensity (a.u.).

As for “GACTTTAGTCAAAGTCATGTTGTTTCAAGTTTGACTAATTCGGAGTCACCTAGTGCAG”, the binding signal is 18800 fluorescence intensity (a.u.).

Turning to “TTCACACCGTCGTATTTGCCACTTTACTGACGCTCGAAGCCGGAGTCACCTAGTGCAG”, the binding signal is 8060 fluorescence intensity (a.u.).

For “CATCAGTACAGGCCCAACTTAAAAATTGCTCGGCCCATTTCGGAGTCACCTAGTGCAG”, the binding signal was 8850 fluorescence intensity (a.u.).

Consider “ACCCGCCCCTGCTGCTCACCGCTCCAGCCTCCGCTCATCCCGGAGTCACCTAGTGCAG”, for which the binding signal was 8790 fluorescence intensity (a.u.).

As to “TTGAACCCTGCTCTCAGCTGAGCACCATGCAATAACTGTCCGGAGTCACCTAGTGCAG”, the binding signal is 8270 fluorescence intensity (a.u.).

“ATTGTTCGTCGAACTTTATCATATTATTAATCATCATATACGGAGTCACCTAGTGCAG”: the binding signal is 8960 fluorescence intensity (a.u.).

“GGTGGGTTTCGTGGTACGGCTCGCTCTCGTGGTGGGGAATCGGAGTCACCTAGTGCAG”: the binding signal is 19700 fluorescence intensity (a.u.).

As for “CTTCGATTGGTTTGTTGGTTTGACTGGAATTCGGATGGATCGGAGTCACCTAGTGCAG”, the binding signal was 10100 fluorescence intensity (a.u.).

For the sequence “GCTTCGTTGGCTCCGTGAAACTGTCTCTCTCTCCCAACTCCGGAGTCACCTAGTGCAG”, the binding signal is 8030 fluorescence intensity (a.u.).

Regarding “TACTTTATCCGCGGCGGGTAGCTGGGGAGGGAGGGGAGGCCGGAGTCACCTAGTGCAG”, the binding signal was 22500 fluorescence intensity (a.u.).

With “TCACGCATCGGCGCCGCCCTCCGGCCAGCAGCGACTCGCCCGGAGTCACCTAGTGCAG”, the binding signal was 44600 fluorescence intensity (a.u.).

Turning to “GGAGGTGGGAGTGGGCAGTGGCTCGGCTCGTCGTCCTGGGCGGAGTCACCTAGTGCAG”, the binding signal is 8780 fluorescence intensity (a.u.).

As to “TTCCTCCATCCATTTTGTCAACTCCTCTCCGCTTTTCATCCGGAGTCACCTAGTGCAG”, the binding signal is 9640 fluorescence intensity (a.u.).

For the sequence “TTAATCTTCACGCGTTTGCTTACTCCTATATATATATGTACGGAGTCACCTAGTGCAG”, the binding signal is 9730 fluorescence intensity (a.u.).

Turning to “GTTCATATAGTACGTACTTTTATTCGTTAGTATATATGACCGGAGTCACCTAGTGCAG”, the binding signal is 9410 fluorescence intensity (a.u.).

As for “CCTTCGTCGACCCTCCGCCGCCGCCGCCGCCGCCGCCGACCGGAGTCACCTAGTGCAG”, the binding signal is 8660 fluorescence intensity (a.u.).

Take “CAGCCACCTCCTCCTCTTCTTCCCCAACTTTCTGCTTGATCGGAGTCACCTAGTGCAG”: the binding signal is 9300 fluorescence intensity (a.u.).

As to “AACTTTTTCATGTCACTTCACTTTTTTTTGTTAGCAGCCTCGGAGTCACCTAGTGCAG”, the binding signal is 11200 fluorescence intensity (a.u.).

Consider “TCCTATGTTTTTCCTGCGGTCCAATCAAACGGTCATTCTTCGGAGTCACCTAGTGCAG”, for which the binding signal is 12300 fluorescence intensity (a.u.).

For “GCTGGCGCCGGAGAGAGAGAGTGGGTTGGTTGTAATAAATCGGAGTCACCTAGTGCAG”, the binding signal was 9290 fluorescence intensity (a.u.).

“TTCTTTTGCCGTGCTCCCAGATTCTCCGGTCGCCACGACTCGGAGTCACCTAGTGCAG”: the binding signal is 8590 fluorescence intensity (a.u.).

As to “ACCTCGTACCTCGCCGCTGTTCCGTTCCGTGCTCTGTGTCCGGAGTCACCTAGTGCAG”, the binding signal is 18700 fluorescence intensity (a.u.).

As for “GCACCCCTGTTTTCTCAGCGATCATGGCTGTAATACTGAACGGAGTCACCTAGTGCAG”, the binding signal was 8070 fluorescence intensity (a.u.).

Consider “AGGACGATGGGCGCGATGGGATTTGTTCTTGACTGTTTTACGGAGTCACCTAGTGCAG”, for which the binding signal is 12000 fluorescence intensity (a.u.).

“TGTTCTGGTTCGGATCTGAGCGGGTGTTGGGTGTTTTCAACGGAGTCACCTAGTGCAG”: the binding signal is 9230 fluorescence intensity (a.u.).

Regarding “ATAATAATATTTTTCACCTATGCCATACTTCTTTTGTCAACGGAGTCACCTAGTGCAG”, the binding signal was 8040 fluorescence intensity (a.u.).

Turning to “GCCCGCTGCTATTCTCTCTCATCTTTTATCCTATTAAAATCGGAGTCACCTAGTGCAG”, the binding signal is 13200 fluorescence intensity (a.u.).

With “AGACATTTTTCTTTCTCGTGGATATTTACGCCTTTCTTGACGGAGTCACCTAGTGCAG”, the binding signal was 8790 fluorescence intensity (a.u.).

On to “TCTCTCTTTCTTTCTATTTTTCTTTTCAGTCAGGTTAGTACGGAGTCACCTAGTGCAG”, for which the binding signal was 11000 fluorescence intensity (a.u.).

On to “CTTGGATTCTGAGGTGGGCTTGAACTTGATATGAATTAGGCGGAGTCACCTAGTGCAG”, for which the binding signal was 8100 fluorescence intensity (a.u.).

As to “CGGGAGGAGGGAGGTTGTTTCGTCTGGGGTTTGATTGGGACGGAGTCACCTAGTGCAG”, the binding signal is 18200 fluorescence intensity (a.u.).
